In the library only some 18% were active in any assay of this set; here they are far more common.
DT40 TDP1 CPT: DT40-hTDP1 cell growth loss with CPT | chicken DT40 Tdp1-/-;hTDP1 cells + 20 nM CPT, ATP luminescence, 48 h | Potency, µM (titrated, usually from 46.2 µM), usual class: inhibitors | 12% of 420,000 active; further: nearly all actives have a fitted effect of over 55% in size
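Cell growth measured by CellTiter-Glo luminescence after a minimum 48 h, 37 C compound exposure with 20 nM CPT in Tdp1-knockout DT40 cells stably expressing hTDP1, seeded 400/well; qHTS titration format.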
IL-1B inflam inh: blocks inflammasome-driven IL-1 beta release | 4.7% of 360,000 active | activity change, % at 57.5 µM | AID 743279 | THP-1 LPS/ATP IL-1B secretion, AlphaLISA, 16 h; active compounds read low; in the data active means activity change below about -50%; inconclusive means mostly about -30% to -49%
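Secreted IL-1B measured by AlphaLISA bead assay after 16 h compound exposure of THP-1 cells; compounds (final up to 57.5 uM) added 1 h before LPS (250 ng/mL) and ATP (1.25 mM) stimulation; lower signal means less secretion.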
DT40 TDP1 no CPT: qHTS for Inhibitors of human tyrosyl-DNA phosphodiesterase 1 (TDP1): qHTS in cells in absence of CPT; DT40 Tdp1-/- hTDP1 cells, no CPT, ATP luminescence, 48 h; 15% of 420,000 active; Potency, µM (highest dose often 46.2 µM), usual class: inhibitors; further: nearly all actives have a fitted effect of over 55% in size
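Growth kinetics read by CellTiter-Glo luminescence after ≥48 hr at 37 °C. Cells: DT40 Tdp1-/- stably carrying human TDP1, 400 per well, compound exposure in the absence of CPT (DMSO vehicle).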
RORg inh: inhibitors of mouse ROR gamma transcriptional activity; P51450; Drosophila S2 Gal4-RORgamma UAS-luciferase reporter, 20 h; Potency, µM (highest dose often 53.6 µM), most hits filed as inhibitors; 5.4% of 310,000 active; further: nearly all actives have a fitted effect of over 60% in size
Target sequence (P51450 whole entry, looked up, the tested form may be a part): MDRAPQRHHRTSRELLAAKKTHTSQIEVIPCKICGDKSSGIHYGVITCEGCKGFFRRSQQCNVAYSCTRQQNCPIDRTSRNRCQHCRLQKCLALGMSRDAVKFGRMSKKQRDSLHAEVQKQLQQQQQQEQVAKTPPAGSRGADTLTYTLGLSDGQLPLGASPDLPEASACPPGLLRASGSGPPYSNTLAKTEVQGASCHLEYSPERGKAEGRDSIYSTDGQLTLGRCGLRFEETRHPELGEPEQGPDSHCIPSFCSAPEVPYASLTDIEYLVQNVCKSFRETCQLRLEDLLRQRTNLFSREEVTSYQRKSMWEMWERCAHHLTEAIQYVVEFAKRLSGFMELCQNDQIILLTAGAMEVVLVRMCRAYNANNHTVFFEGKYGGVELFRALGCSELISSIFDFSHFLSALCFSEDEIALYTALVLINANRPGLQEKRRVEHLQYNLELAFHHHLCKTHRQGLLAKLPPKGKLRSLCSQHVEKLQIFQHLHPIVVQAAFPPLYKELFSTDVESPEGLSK
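Drosophila Schneider cells stably carrying a metallothionein-driven Gal4 DBD–ROR gamma fusion and a UAS-Photinus luciferase reporter were exposed to compound for 1 hr, then induced with copper sulfate (700 uM final) for 20 hr at ambient temperature before luminescence reading.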
LDHA block: blocks human lactate dehydrogenase A. P00338. purified LDHA, NADH/diaphorase-resazurin fluorescence; active compounds read low. activity change, % (values are at about 110 or 230 µM). 0.15% of 480,000 active. AID 1347041; in the data active means activity change below about -30%; inconclusive means mostly about -25% to -30%
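Human LDH5 at 2 nM final in Tris HCl pH 7.4 with 0.06 mM NADH and 0.2 mM pyruvate, reacted 5 minutes at room temperature. Remaining NADH coupled via diaphorase/resazurin; resorufin fluorescence read at 0 and 20 minutes, normalized to enzyme-free and DMSO wells.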
Gal4-VP16 FLuc: inhibits Gal4-VP16 luciferase reporter, ROR gamma counter-screen; Drosophila S2 Gal4-VP16 UAS-luciferase, luminescence, 20 h; Potency, µM (series often up to 53.6 µM), actives largely listed as inhibitors; 3.5% of 310,000 active; AID 2546;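 further: Gal4-VP16 expression switched on by copper sulfate through the metallothionein promoter; nearly all actives have a fitted effect of over 50% in size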
Hits are given with their value; 0 = inactive; ? = inconclusive; - = no result given; ! = a repeat was not active; [ ] = remark or other dose. Unless noted, the call rests on the fitted dose curve; in most records, active means well fitted curve in the direction sought with a large enough effect; inconclusive means small, poorly fitted or top-dose-only effect, or another doubt; inactive means no such curve, though single readings can be large; an effect the other way counts as inactive or inconclusive.

SMILES | DT40 TDP1 CPT | IL-1B inflam inh | DT40 TDP1 no CPT | RORg inh | LDHA block | Gal4-VP16 FLuc
O=C(Nc1nnc(C23CC4CC(CC(C4)C2)C3)s1)c1ccc(N2C(=O)CCC2=O)cc1 | ? | 0 | 25.9µM | 0 | 0 | 0
Cn1c2ccccc2c2ncn(CCCN3CCOCC3)c(=O)c21 | 0 | 0 | 0 | 0 | 0 | 0
COc1cccc(C(=O)CC(=O)C(=O)Nc2cc(OC)ccc2OC)c1 | 18µM | 0 | 23µM | 11µM | 0 | ?
Cc1ccc(C2C3=C(CCCC3=O)N=C3c4ccccc4C(=O)C32)cc1 (stereo unspecified) | 0 | -67.6 | ? | 0 | 0 | 0
CCN(C(=O)Cn1cc(S(=O)(=O)Cc2ccccc2Cl)c2ccccc21)c1ccccc1 | 16µM | - | 23µM | - | 0 | -
CCS(=O)(=O)c1ncc(Cl)c(C(=O)Nc2c(C(=O)Nc3cccc(C)c3)oc3ccccc23)n1 | 1µM | - | 0.73µM | - | 0 | -
CCn1c(SCC(=O)N2CCCCCC2)nc2c([nH]c3ccccc32)c1=O | 0 | 0 | 0 | 0 | 0 | 0
CC(C)C(=O)Nc1ncc(Cc2cccc(Cl)c2)s1 | ? | -72 | ? | 11µM | 0 | ?
COc1cc(F)cc(C2=CC(=O)C[C@H](c3ccc(F)cc3)C2)c1 | ? | ? | ? | - | 0 | -
COc1ccccc1OCCn1c(NC(=O)c2ccccc2Cl)nc2ccccc21 | 23.1µM | - | 16.4µM | - | 0 | -
O=[N+]([O-])c1cccc(/C=N/Nc2ccc(Cl)nn2)c1 | - | - | - | - | 0 | -
Cc1cn(C2OC(COC(=O)c3ccccc3)C(OC(=O)c3ccccc3)C2OC(=O)c2ccccc2)c(=O)[nH]c1=O (stereo unspecified) | 23µM | 0 | ? | 0 | 0 | 0
CCCCCOc1ccc(C(=O)CCC(=O)O)cc1 | - | - | - | - | 0 | -
COc1ccc(S(=O)(=O)NCC(=O)N(CC(=O)NCc2ccco2)Cc2ccccc2)cc1 | 0 | 0 | 0 | 0 | 0 | 0
COc1cc(OC)cc(-c2cc3nc(C)c(CCC(=O)Nc4ccc(F)c(Cl)c4)c(C)n3n2)c1 | 18µM | - | 16µM | - | 0 | -
CC1Cc2ccccc2N1C1=CC(=O)CCC1 (stereo unspecified) | 7.3µM | 0 | 5.8µM | 0 | 0 | 0
C=CCn1c(SCC(=O)Nc2cc(C)on2)nc2c([nH]c3ccccc32)c1=O | ? | 0 | 0 | ? | 0 | 11.2µM
CCOC(=O)CC(=O)COc1nc2cc3c(nc2o1)CCCC3 | 0 | 0 | 0 | 0 | 0 | 0
Cc1ccc2c(/C=C/c3c[nH]c4ccccc34)ccnc2c1C | 0 | - | 0 | - | - | -
O=[N+]([O-])c1ccc2nc(NCCCO)nc(-c3ccccc3)c2c1 | 9.2µM | 0 | 23.1µM | 0 | 0 | 0
CCN(C(=O)C(NS(=O)(=O)c1cccc2nsnc12)c1ccccc1)c1ccccc1 (stereo unspecified) | ? | - | 23µM | - | 0 | -
CC(=O)c1ccc(NC(=O)C2CCCN(C(=O)c3ccc(Cl)cc3)C2)cc1 (stereo unspecified) | 26µM | 0 | 21µM | 0 | 0 | 0
CC/C=C1/N=C2C(=O)N(C)C(=O)N=C2N(C)N1 | 0.0891µM | - | ? | - | 0 | -
CCN(Cc1ccccc1)C(=O)/C=C/c1ccccc1[N+](=O)[O-] | 16.4µM | 0 | ? | 0 | 0 | 0
O=C(NNC(=O)c1cccc(S(=O)(=O)N2CCc3ccccc32)c1)c1ccccc1 | ? | 0 | 5.17µM | 0 | 0 | ?
SMILES | DT40 TDP1 CPT | IL-1B inflam inh | DT40 TDP1 no CPT | RORg inh | LDHA block | Gal4-VP16 FLuc
Cc1ccc2c(c1)N(C(=O)N1CCC(C(=O)NCc3ccco3)CC1)CC(C)O2 (stereo unspecified) | ? | - | ? | - | 0 | -
COC(=O)C1=CN(c2ccc(N3CCOCC3)cc2)C(N)=C(C#N)C1c1cccc(OC)c1OC (stereo unspecified) | 0 | 0 | ? | - | 0 | -
C=CC(=O)Nc1cc2c(Nc3ccc(F)c(Cl)c3)ncnc2cc1OCCCN1CCOCC1 | 5.3µM | - | 4.7µM | - | - | -
CCOC(=O)c1ccc(NC(=O)COc2cccc3c(=O)n(C)ccc23)cc1 | 20.6µM | - | 18.4µM | - | 0 | -
CCOC(=O)c1ccc(N2C(=O)c3n[nH]c(-c4cccs4)c3C2c2ccc(O)c(OC)c2)cc1 (stereo unspecified) | ? | - | 21µM | - | 0 | -
CCOC(=O)c1sc(NC(C)=O)cc1C | 0 | 0 | 0 | 0 | 0 | 0
O=C(CSc1nnc(-c2ccncc2)n1-c1ccc(Cl)cc1)Nc1ccc(F)cc1 | - | - | - | - | 0 | -
Cc1ccccc1Nc1nc2ccccc2n1C(C)C | 0 | 0 | 0 | 10µM | 0 | 0
Cc1ccc(S(=O)(=O)n2cc(-c3ccccc3)c3ccccc32)cc1 | 3.7µM | 0 | 2.3µM | - | 0 | -
Cc1ccc(NC(=O)CSc2nncc3ccccc23)cc1 | 0 | 0 | 0 | 0 | 0 | 0
Cc1cccc(-c2ccc(O)cc2CN2CCN(c3ncc(Cc4ccccc4)cn3)CC2)c1 | ? | 0 | 21µM | - | 0 | -
CC1CCCN(C(=O)CN2C(=O)NC(C)(c3ccc4ccccc4c3)C2=O)C1 (stereo unspecified) | ? | 0 | ? | - | 0 | -
Cc1occc1C(=O)Nc1ccccc1Oc1ccccc1 | - | - | - | - | 0 | -
CCOc1cc(C=O)cc(Br)c1OC(=O)c1ccc(OC)cc1 | - | - | - | - | 0 | -
CCN(CC)c1ccc(C=C2C(=O)OC(c3ccccc3)OC2=O)cc1 (stereo unspecified) | 0 | 0 | 0 | 0 | 0 | 0
O=Cc1ccccc1-n1cccn1 | 0 | 0 | 0 | 0 | 0 | 0
CCC(C)NC(=O)C1=CC(c2cccc(OC)c2)=NS(=O)(=O)N1C (stereo unspecified) | - | - | - | - | 0 | -

Compound activity from PubChem.
